The text below walks through data of PubChem BioAssay (NCATS).

Assay [1] can be described thus: qHTS for Inhibitors of Plasmodium falciparum (DD2) proliferation (AID 504314).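 Note: parasite DNA measured by SYBR Green fluorescence after red cell lysis; plate controls were DMSO vehicle for no effect and artemisinin wells for full effect.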 In outline: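 Erythrocytes infected with P. falciparum Dd2 (0.3% parasitemia, 2.5% hematocrit) exposed to compound 72 h at 37C, 5% CO2. Parasite DNA quantified by SYBR Green fluorescence after saponin/Triton lysis overnight; normalized to 0.29 uM artemisinin and DMSO.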
Assay [2] can be described thus: qHTS for Inhibitors of Plasmodium falciparum (GB4) proliferation (AID 504315). Note: nearly all actives have a fitted effect of over 50% in size. Note: potency is the fitted concentration of half-maximal effect. In outline: (§1)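 Erythrocytes infected with P. falciparum line (0.3% parasitemia, 2.5% hematocrit final) incubated with compounds 72 h at 37 °C, 5% CO2; SYBR Green lysis buffer added, fluorescence read next day. Normalized to 0.29 uM artemisinin and DMSO.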
The nature of assay [3]: qHTS for Inhibitors of Plasmodium falciparum (7G8) proliferation (AID 504316). Note: nearly all actives have a fitted effect of over 65% in size. Note: potency is the fitted concentration of half-maximal effect. In a few lines:
as §1

Assay [4] in a line: qHTS for Inhibitors of Plasmodium falciparum (HB3) proliferation (AID 504318). Note: nearly all actives have a fitted effect of over 60% in size. Note: potency is the fitted concentration of half-maximal effect. In outline: as §1
A short description of assay [5]: qHTS for Inhibitors of Plasmodium falciparum (CP250) proliferation (AID 504320).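 Note: plate controls were DMSO vehicle for no effect and 0.29 µM artemisinin control for full effect.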 In a few lines: as §1
The target of assay [6] is Cytochrome P450 3A4 (Homo sapiens) (UniProt P08684). Briefly: qHTS Assay for Activators of Cytochrome P450 3A4 (AID 885). Note: nearly all actives have a fitted effect of over 65% in size. In outline: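 Human CYP3A4 (20 nM) with Luciferin-PPXE at 25 uM (its KM) in 200 mM KPO4; 10 min compound preincubation, then NADPH regeneration and 60 min reaction at RT. Luciferin read by luminescence; normalized to 57 uM ketoconazole full inhibition.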
Sequence of Cytochrome P450 3A4 (Homo sapiens) (P08684 whole entry, looked up): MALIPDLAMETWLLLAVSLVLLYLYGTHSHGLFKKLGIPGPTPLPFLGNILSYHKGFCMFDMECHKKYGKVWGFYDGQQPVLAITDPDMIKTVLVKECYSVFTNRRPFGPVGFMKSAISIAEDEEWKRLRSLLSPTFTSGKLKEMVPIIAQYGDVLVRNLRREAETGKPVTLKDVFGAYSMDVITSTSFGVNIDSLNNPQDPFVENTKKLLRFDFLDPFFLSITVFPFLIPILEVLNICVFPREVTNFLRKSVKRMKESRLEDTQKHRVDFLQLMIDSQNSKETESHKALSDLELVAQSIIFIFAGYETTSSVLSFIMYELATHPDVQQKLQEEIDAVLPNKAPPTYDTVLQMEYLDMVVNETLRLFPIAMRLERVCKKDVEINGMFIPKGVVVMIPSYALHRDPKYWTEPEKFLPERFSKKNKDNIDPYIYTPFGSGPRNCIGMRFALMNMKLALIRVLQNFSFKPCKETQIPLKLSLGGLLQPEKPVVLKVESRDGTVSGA

For assay [7], the target named is Cytochrome P450 2C19 (Homo sapiens) (UniProt P33261). The assay is described as follows: qHTS Assay for Inhibitors and Substrates of Cytochrome P450 2C19 (AID 899). Note: potency is the fitted concentration of half-maximal effect; nearly all actives have a fitted effect of over 60% in size. In outline: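 Reactions contain 5nM enzyme, 10uM Luciferin-H EGE (KM) and 50mM KPO4; compound preincubates 10 min at 37C, NADPH regeneration starts turnover for 60 min. Luminescence after detection reagent gives activity.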
Sequence of Cytochrome P450 2C19 (Homo sapiens) (P33261 whole entry, looked up): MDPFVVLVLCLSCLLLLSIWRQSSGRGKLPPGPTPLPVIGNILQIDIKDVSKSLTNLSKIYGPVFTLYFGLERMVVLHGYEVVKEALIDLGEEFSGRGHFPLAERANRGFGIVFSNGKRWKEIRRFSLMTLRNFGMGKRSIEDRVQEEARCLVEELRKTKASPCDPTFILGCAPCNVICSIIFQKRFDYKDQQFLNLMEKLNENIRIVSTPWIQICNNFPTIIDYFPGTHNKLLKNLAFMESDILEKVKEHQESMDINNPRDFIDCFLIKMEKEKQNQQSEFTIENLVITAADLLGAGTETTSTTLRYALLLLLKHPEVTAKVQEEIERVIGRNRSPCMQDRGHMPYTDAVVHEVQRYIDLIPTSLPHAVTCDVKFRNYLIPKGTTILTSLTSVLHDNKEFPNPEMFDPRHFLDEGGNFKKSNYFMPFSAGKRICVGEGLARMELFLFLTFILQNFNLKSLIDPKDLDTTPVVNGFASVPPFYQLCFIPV

Unmarked numbers belong to inactive results. Results filed as inconclusive are left out. Activity calls are given as the source filed them. Calls come from the whole dose curve; as a rule, active = well fitted curve in the direction sought with a large enough effect; inconclusive = small, poorly fitted or top-dose-only effect, or another doubt; inactive = no such curve, though single readings can be large; an effect the other way counts as inactive or inconclusive.

Regarding `CCOC(=O)CN1C(=O)NC(c2cccs2)C(C(=O)OC)=C1C` (configuration not stated), the Potency entry in assay [1], in assay [2], in assay [3], in assay [4] and in assay [5] was “inactive” in each case.

Regarding `COc1ccc(COC(=O)NN=C2C[C@@H](O)[C@@H](O)[C@@H]3[C@H]4C(=O)N(c5ccc(F)cc5F)C(=O)[C@@H]4CC[C@H]23)cc1`, the Potency result in assay [1], in assay [2], in assay [3], in assay [4] and in assay [5] was “inactive” each time.

Take `O=C(NN=C1C[C@@H](O)[C@H](O)[C@H]2[C@@H]3C(=O)N(c4cccc(Oc5ccccc5)c4)C(=O)[C@@H]3CC[C@H]12)OCc1ccccc1`: the Potency result in assay [1], in assay [2], in assay [4] and in assay [5] was “inactive” in each case.

Turning to `COC[C@H]1O[C@H](c2ccccc2)C=C[C@H]1OCc1cccc(Br)c1`, the Potency result in assay [1], in assay [2], in assay [3] and in assay [5] was “inactive” throughout.

Consider `O=C1[C@H]2[C@@H]3[C@@H](O)[C@H](O)CC(=NOCc4ccccc4)[C@@H]3CC[C@H]2C(=O)N1C[C@@H]1CCCO1`, for which the Potency result in assay [1], in assay [2], in assay [3], in assay [4] and in assay [5] was “inactive” in each case.

In the case of `COc1ccc2ccccc2c1-c1c(OC)ccc2ccccc12`, the Potency entry in assay [1], in assay [2], in assay [3], in assay [4] and in assay [5] was “inactive” each time.

As for `CCN1C(=O)NC(c2cccc(C(F)(F)F)c2)C(C(=O)OC)=C1C` (configuration not stated), the Potency result in assay [1], in assay [2], in assay [3], in assay [4] and in assay [5] was “inactive” throughout.

Consider `CCCCc1cc2c(cn1)=C(OC(=O)CCC(=O)OC)C(C)(OC(=O)CC)C(=O)C=2` (configuration not stated), for which, in assay [1], the activity, negative = inhibition was -0.996% [at 1.12 µM]. Besides, the Potency in assay [2] and in assay [3] was 1690 nM (active) each time. Moreover, in assay [5], the Potency entry is “inactive”.

As to `COC[C@H]1O[C@@H]2O[C@@H]1[C@@H](C=Cc1ccccc1)C[C@H]2C`, the Potency result in assay [1], in assay [2], in assay [4] and in assay [5] was “inactive” each time.

Turning to `C[C@@H]1CC[C@H]2C(=O)N(Cc3cccc([N+](=O)[O-])c3)C[C@@H](O)CN2[C@@H]1c1ccc(Br)cc1`, the Potency result in assay [1], in assay [2] and in assay [5] was “inactive” throughout.

For the compound `COc1cc(OC)c([C@@H]2O[C@H](CO)[C@@H](O)[C@H](O)[C@@H]2O)c(OC)c1`, the Potency entry in assay [1], in assay [2], in assay [4] and in assay [5] was “inactive” throughout.

With `COc1ccc(-c2nc(-c3ccccc3)oc2NC2CCCCC2)cc1`, the Potency result in assay [1], in assay [2], in assay [3], in assay [4] and in assay [5] was “inactive” each time.

As for `C#CCN1C(=O)[C@]2(OCCC=C[C@@H]2C)c2cc(OC)ccc21`, the Potency result in assay [1], in assay [2], in assay [3], in assay [4] and in assay [5] was “inactive” each time.

For the compound `CCCCCCCC1=Cc2ccccc2C(CC(C)=O)N1C(=O)OC` (configuration not stated), in assay [6], the activity change, positive = activation is -59.5% [at 11.4 µM]. For the same compound, the Potency in assay [7] was 2510 nM (active); in assay [4], 1690 nM (active). Further, the Potency result in assay [1] and in assay [2] was “inactive” in each case.

As to `COc1cccc([C@H]2Oc3ccc(OC)cc3C(=NOC[C@@H](O)COCc3ccco3)[C@H]2O)c1`, the Potency result in assay [1], in assay [2], in assay [3], in assay [4] and in assay [5] was “inactive” in each case.

For the compound `C=CC1=C2C=C(C3CC3)N(C3CCCCC3)C=C2C(=O)C(C)(OC(=O)c2ccco2)C1=O` (configuration not stated), the activity, negative = inhibition in assay [1] is 1.92% [at 1.12 µM]. The Potency entry in assay [2], in assay [3] and in assay [5] was “inactive” in each case.

Regarding `COc1cccc(CO[C@H]2C=C[C@@H](c3ccccc3)O[C@H]2COC(C)=O)c1`, the Potency entry in assay [1], in assay [2], in assay [3] and in assay [5] was “inactive” each time.

`CCN1C(=NCc2ccccc2)NC(c2cccc(C(F)(F)F)c2)C(C(=O)OC)=C1C` (configuration not stated): the Potency entry in assay [4] was “inactive”.

In the case of `C=CCN1c2ccccc2[C@]23C[C@@H](C(=O)OC)N(C(=O)Nc4ccc(C(F)(F)F)cc4)C2=NC(C(=O)OC)=C(C(=O)OC)[C@H]13`, the Potency result in assay [2], in assay [3] and in assay [4] was “inactive” each time.

Turning to `COC(=O)C1=C(C)N(Cc2ccccc2)C(=NCCc2ccc(O)cc2)NC1c1ccc(Br)cc1` (configuration not stated), the Potency result in assay [3] and in assay [4] was “inactive” each time.
